Shown is part of a subset that was picked to be rich in hits.
ST2 IL33 inh: inhibitors of human ST2 (IL1RL1) binding to IL-33, primary screen, biochemical, AlphaLISA; AlphaLISA ST2-Fc/biotin-IL-33 interaction, 1 h; actives 2.3% (n = 78,000); inhibition, % for hits at 17 µM; in the data active = inhibition above about 30%
Target sequence (Q01638 whole entry, looked up): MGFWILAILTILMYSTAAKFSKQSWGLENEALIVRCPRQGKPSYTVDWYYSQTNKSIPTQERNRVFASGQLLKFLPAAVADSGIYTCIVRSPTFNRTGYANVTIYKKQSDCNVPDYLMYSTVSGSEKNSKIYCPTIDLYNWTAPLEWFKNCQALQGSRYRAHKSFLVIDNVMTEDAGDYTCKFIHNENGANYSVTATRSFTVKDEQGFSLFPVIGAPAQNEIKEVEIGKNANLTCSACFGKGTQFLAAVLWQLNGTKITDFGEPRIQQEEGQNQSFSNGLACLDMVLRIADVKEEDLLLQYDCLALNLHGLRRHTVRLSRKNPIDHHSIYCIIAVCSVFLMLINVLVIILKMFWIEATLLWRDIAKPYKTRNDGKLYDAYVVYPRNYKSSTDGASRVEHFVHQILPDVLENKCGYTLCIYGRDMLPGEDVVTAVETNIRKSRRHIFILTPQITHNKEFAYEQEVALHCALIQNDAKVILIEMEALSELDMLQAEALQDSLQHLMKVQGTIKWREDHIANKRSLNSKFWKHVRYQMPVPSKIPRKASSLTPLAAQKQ
Starred values were filed as active, the others as inactive; i = inactive.

SMILES	ST2 IL33 inh
CC1CCc2cc(F)ccc2N1S(=O)(=O)c1ccc([N+](=O)[O-])cc1 (configuration not stated)	36.0%*
Cc1cccc(C)c1NC(=O)C1(N(C)C(=O)Cc2nc(N)n[nH]2)CCCCC1	i
CCOc1ccccc1N1CCN(Cc2cc3c(cc2[N+](=O)[O-])OCO3)CC1	30.0%*
Cc1ccccc1CNC(=O)C(=O)Nc1cccc(C)c1C	i
CCNC(=O)CC1SC(=Nc2ccc(OC)cc2)N(C)C1=O (configuration not stated)	i
COC(=O)c1ccc(CN2CCc3c(c(C(=O)NCc4ccccc4)nn3C)C2)cc1	i
O=C(c1ccccc1)c1ccc(/C=C/c2ccccn2)cc1	55.0%*
N#Cc1c(C(F)(F)F)cc(NCCN2CCOCC2)n2c1nc1ccccc12	34.0%*
CN(c1ccccc1)c1ncnc(N)c1[N+](=O)[O-]	i
Cn1c(C(=O)Nc2ccc(Cl)cc2)cc2c(=O)n3ccccc3nc21	i
Cc1ccc(N2NC(=O)/C(=C/c3ccc(OCc4ccccc4)cc3)C2=O)cc1Cl	i
Cc1ccc(N=Cc2nc(-c3ccc(Br)cc3)oc2O)c(C)c1	i
Cc1ccc(-n2nc3ccc(NC(=O)c4ccccc4F)cc3n2)cc1	i
CCCCc1ccc(N=Cc2nc(-c3ccc(Br)cc3)oc2O)cc1	i
CC1=C(C(=O)Nc2ccc(C)cn2)C(c2ccccc2)C2=C(CC(C)(C)CC2=O)N1 (configuration not stated)	i
O=S(=O)(c1ccccc1)N(Cc1ccccc1)Cc1ccccc1	i
COc1cccc(C2=NN(C(=O)c3ccccc3Cl)C(O)(C(F)(F)F)C2)c1 (configuration not stated)	i
COCCC(=O)N[C@H]1CC[C@]2(C)CCC([C@H](C)C(=O)N(CCOC)CCOC)[C@H](O)[C@H]2[C@@H]1C (some centres not stated)	i
Cc1cccn2c(=O)c3cc(C(=O)NCC4CCCO4)c(=N)n(CCCn4ccnc4)c3nc12 (configuration not stated)	i
CCN(CC)CCNC(=O)C1c2cc(OC)c(OC)cc2C(=O)N(C)C1c1ccc(OC)cc1 (configuration not stated)	i
COc1ccc(-c2cnc(-n3cnnc3)c(C)c2)cc1Cl	i
COc1ccc(C2Oc3c(Br)cc(Br)cc3C=C2[N+](=O)[O-])cc1OC (configuration not stated)	56.0%*
COc1ccc(NS(=O)(=O)c2cccc(C(=O)Nc3ccccc3C(=O)O)c2)cc1	i
C=CCNc1nc2ccccc2nc1NS(=O)(=O)c1ccc(Br)cc1	33.0%*
CN1CCC(N(C)c2ccc(C(=O)N3CCC(CCn4cccn4)CC3)cn2)C1 (configuration not stated)	i
SMILES	ST2 IL33 inh
Cc1ccc2c(c1)N(C(=O)CN1CCCN(Cc3ccccc3Cl)S1(=O)=O)CCO2	i
Cn1c(=O)c2c(nc(NCCCO)n2Cc2cccc3ccccc23)n(C)c1=O	i
O=C(Cn1nc(Cc2ccccc2)c2ccccc2c1=O)N1CC[C@H](O)[C@@H](O)C1	i
O=C(COc1ccccc1O)NO	i
CC1CCN(C(=O)c2ccc3nc4ccc(Cl)cc4c(=O)n3c2)CC1	i
O=C(c1ccc(F)cc1)N1CCN=C1SCc1ccccc1F	i
CN1CCCN(Cc2cccc([N+](=O)[O-])c2)CC1	i
Cc1ccccc1N1CCN(Cc2ccco2)CC1	i
COc1ccc(-c2ccnc(N)c2)c(OC)c1	i
Cc1cc(Cl)ccc1OCC(O)CN1CCN(c2ccccc2F)CC1 (configuration not stated)	i
O=C(Nc1ccc(Nc2ccccc2)cc1)C1CC1c1ccccc1 (configuration not stated)	30.0%*
COc1cc([N+](=O)[O-])cc(CN2CCN(c3cc(C)ccc3C)CC2)c1O	41.0%*
CCOC(=O)c1sc(=Nc2ccccc2)n(-c2ccccc2)c1C	i
COc1ccc(-c2nc(-c3cccc([N+](=O)[O-])c3)no2)cc1OC	i
Cc1cc(OCc2nc3ccccc3[nH]2)ccc1C(C)C	i
Fc1cccc(CN2CCN(c3ccccn3)CC2)c1	i
COc1ccc(C(=O)c2oc3ccccc3c2NC(=O)c2ccco2)cc1	31.0%*
COc1ccc(N2C(=O)Nc3ccccc3C2(O)C(=O)NC2CCCCC2)c(OC)c1 (configuration not stated)	i
CCN(C(=O)c1cc2cc3ccc(OC)cc3nc2o1)c1ccc(F)cc1	i
CCCCOc1cccc(N=Cc2c(C)[nH]n(-c3ccccc3)c2=O)c1	36.0%*
COCCCNc1nc2c(c(=O)n(C)c(=O)n2C)n1Cc1ccccc1F	i
CCOc1ccc(N2C(=O)c3ccccc3NC2(CC)CC)cc1	i
Oc1c(Cl)cc(Br)cc1C=Nc1ccccc1	i
CCOc1ccccc1N1CCN(C(=O)C2CCCCC2C(=O)O)CC1 (configuration not stated)	i

From PubChem BioAssay
